Screening results (PubChem BioAssay)
Rows were chosen to be rich in hits. Some 3.9% of all compounds tested hit in one or more screens of this group.
Platelet DG rel – modulates dense granule release in human platelets; human platelet-rich plasma, SFLLRN dense granule ATP release, luminescence; inhibition, %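 (compounds screened at 7.5 µM in platelet-rich plasma)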; 300,000 tested, 0.22% active; AID 1663;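 active = mean replicate score, as percent of positive control, at or above 50; inconclusive = mean below 50 but at least one replicate at or above 50; inactive = mean and every replicate below 50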
SKKanGAS inh – inhibitors of SKKanGAS S. pyogenes growth in kanamycin (SK-promoter or general growth effect) | BacTiter-Glo, 6 h | inhibition, % at 7.5 µM | 300,000 tested, 1.3% active | AID 1662;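 active = mean replicate score, as percent of positive control median, at least 50; inconclusive = mean below 50 but one replicate at or above 50; inactive = mean and every replicate below 50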;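 note: strain carries kanamycin resistance gene driven by streptokinase promoter and grows in 40 µg/ml kanamycin; loss of luminescence reflects streptokinase promoter inhibition or plain growth inhibition; 0% = median of DMSO wells and 100% = positive control at its reference dose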
Rtt109 HAT inh – inhibitors of Candida albicans Rtt109/Vps75 histone acetyltransferase | 330,000 tested, 0.16% active | inhibition, % at 34.9 µM | AID 540336 | purified Rtt109/Vps75, ThioGlo CoA-SH fluorescence, 4 h | Q5AAJ8;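 active = inhibition of at least 50% in every replicate; inconclusive = best replicate reaches 50% inhibition but some replicates fall short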
Target sequence (Q5AAJ8 whole entry, looked up): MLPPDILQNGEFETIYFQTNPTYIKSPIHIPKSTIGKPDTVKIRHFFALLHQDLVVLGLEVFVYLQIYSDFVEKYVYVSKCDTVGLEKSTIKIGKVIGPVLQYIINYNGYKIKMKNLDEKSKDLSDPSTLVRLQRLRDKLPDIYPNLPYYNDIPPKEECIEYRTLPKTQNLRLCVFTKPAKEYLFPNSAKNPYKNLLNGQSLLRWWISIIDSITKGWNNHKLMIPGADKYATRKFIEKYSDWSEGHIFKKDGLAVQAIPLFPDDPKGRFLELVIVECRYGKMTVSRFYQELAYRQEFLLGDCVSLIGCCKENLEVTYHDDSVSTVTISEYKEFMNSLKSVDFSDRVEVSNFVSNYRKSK
PHOSPHO1 inh – inhibitors of human PHOSPHO1 phosphatase. AID 1565. recombinant PHOSPHO1, absorbance phosphatase assay. inhibition, % at 13.3 µM. 290,000 tested, 1.1% active. Q8TCT1; in the data active = inhibition above about 60%
Target sequence (Q8TCT1 whole entry, looked up): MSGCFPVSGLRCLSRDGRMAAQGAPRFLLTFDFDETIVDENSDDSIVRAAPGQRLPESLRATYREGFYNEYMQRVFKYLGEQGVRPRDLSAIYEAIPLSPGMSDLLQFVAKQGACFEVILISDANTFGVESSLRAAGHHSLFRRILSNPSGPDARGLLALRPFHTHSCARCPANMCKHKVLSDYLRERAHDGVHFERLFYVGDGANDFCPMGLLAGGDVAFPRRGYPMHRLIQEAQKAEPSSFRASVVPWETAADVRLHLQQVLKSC
WT yeast gro inh – growth inhibition of WT yeast, mitochondrial fusion screen. mitochondrial fusion phenotypic screen, WT strain. inhibition, % at 10 µM. 190,000 tested, 2.1% active; in the data active = inhibition above about 58%; tested in S. cerevisiae
TPT1 inh – blocks Candida albicans tRNA 2'-phosphotransferase; AID 1962; 300,000 tested, 0.81% active; inhibition, % at 5 µM; recombinant caTPT1, FP RNA substrate dephosphorylation;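 active = inhibition above the mean of all tested compounds plus 3 SD, set per screening campaign, cut at about 24% in these data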;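 note: plate controls were DMSO alone for no effect and ferristatin control at 100 nM for full effect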
Numbers without * were called inactive; u = inconclusive; x = no result shown.

SMILES | Platelet DG rel | SKKanGAS inh | Rtt109 HAT inh | PHOSPHO1 inh | WT yeast gro inh | TPT1 inh
CCOC(=O)c1ccc(NC(=O)CC2S/C(=N/N=C/c3c[nH]c4ccccc34)NC2=O)cc1 (centres undefined) | 19 | 65* | -9 | 6 | 10 | 3
O=C(CSc1ccc(-c2ccccn2)nn1)Nc1cccc(F)c1 | -31 | -9 | 4 | 61* | x | -3
CN(C)C1=NCCN1CCc1cccc(F)c1 | -4 | -2 | -8 | -2 | x | -2
Cc1cc(C)c2nc(/N=C(\N)NC(=O)c3ccccc3)nc(C)c2c1 | 11 | -9 | -11 | 30 | x | -4
COc1ccc(Sc2ncnc3onc(C)c23)cc1 | 4 | 7 | -11 | 34 | 5 | 2
Cc1cc(C)c2c(c1)c1nnc(SCCN3CCCCC3)nc1n2C | 0 | -4 | 8 | 1 | x | x
Cc1ccc(CCNC(=O)C2CCCN(c3ncnc4c3nc3n4CCCCC3)C2)cc1 (centres undefined) | 0 | -2 | -21 | 80* | x | 1
O=C(NC(=S)NCc1ccccc1)c1ccc(Br)cc1 | 0 | -11 | x | x | x | 0
CCOc1ccc2c(c1)C(C)=CC(C)(C)N2S(=O)(=O)c1ccc(C)cc1 | -5 | -9 | 7 | 15 | 72* | x
CCN(CC)CCCN(C(=O)c1ccc(F)cc1)c1nc(-c2ccc(OC)cc2)cs1 | -3 | 1 | 9 | 29 | x | -4
OC(COCc1ccc(Cl)cc1)CN1CCN(CC(O)COCc2ccc(Cl)cc2)CC1 (centres undefined) | -5 | -7 | x | 0 | 58* | -8
CCOC(=O)c1c(NC(=O)COc2ccccc2OCC)sc2c1CC(C)(C)NC2(C)C | 0 | 22 | 0 | x | x | 2
C/C=C/c1ccc(OCC(O)CN(C)Cc2ccc(SC)cc2)c(OC)c1 (centres undefined) | 3 | -1 | 2 | 36 | x | -3
CSc1nc(Cl)c(Cc2ccc(OC(C)C)cc2)c(N2CCOCC2)n1 | -3 | 2 | -2 | 6 | 4 | -3
O=C(N/N=C/c1ccccc1[N+](=O)[O-])c1ccc2c(c1)OCCO2 | 41 | -15 | -3 | 48 | x | -4
Cc1cc2c(cc1C)-c1c(ssc1=Nc1ccc(S(N)(=O)=O)cc1)C(C)(C)N2 | -11 | 50* | 7 | -12 | 1 | 3
COC(=O)C1C(c2ccccc2)C(C(=O)OCc2ccco2)C1c1ccccc1 (centres undefined) | 1 | -3 | 0 | 3 | 76* | 3
C/C(=N\NC(=O)c1ccc(Cl)cc1)c1ccccn1 | 6 | 87* | 2 | 24 | x | 1
COc1ccc(-c2oc3ccc(N4CCOCC4)cc3c2C#Cc2ccc(N)cc2)cc1 | -13 | 41 | -2 | x | x | 3
O=C(N/C(=C/c1ccccc1Cl)C(=O)N1CCCCC1)c1ccco1 | 0 | 1 | -4 | 30 | x | 0
CC(C)=CCc1c(O)ccc2c1OC(c1ccc(O)c(O)c1)CC2=O (centres undefined) | 1 | 4 | -3 | -8 | 6 | -3
COc1ccccc1OC(C)C(=O)N1CCC(Cc2ccccc2)CC1 (centres undefined) | -4 | -21 | 2 | 31 | x | 0
Cc1ccc2nc(-c3ccccc3O)c(Nc3ccc4c(c3)OCCO4)n2c1 | -7 | 4 | -2 | -10 | 13 | -1
S=c1[nH]nc(Cc2ccc(Br)cc2)n1/N=C/c1ccc(Cl)cc1 | 10 | 7 | -1 | 30 | 93* | -2
Nc1[nH]n2c(=O)cc(-c3ccccc3)nc2c1N=Nc1ccc2c(c1)OCO2 | 4 | 56* | x | 28 | 16 | 1
SMILES | Platelet DG rel | SKKanGAS inh | Rtt109 HAT inh | PHOSPHO1 inh | WT yeast gro inh | TPT1 inh
O=C(NCCCN1CCOCC1)C1CCN(S(=O)(=O)c2ccccc2)CC1 | -4 | -4 | -5 | x | x | -1
CC(=O)N1N=C(c2ccc(C)cc2)OC1c1ccc(C)cc1 (centres undefined) | -7 | -5 | -25 | 11 | 18 | 0
O=C(Sc1cccc2cccnc12)c1ccccc1Br | 0 | 67* | -4 | 15 | x | 3
CCN(C1CCS(=O)(=O)C1)S(=O)(=O)c1ccc(Cl)s1 (centres undefined) | x | x | 1 | x | x | x
O=C1/C(=C/c2ccco2)SC(=S)N1c1cccnc1 | -11 | -15 | 2 | 61* | x | x
Cc1ccc(NC2=CC(=O)C(=O)c3ccccc32)cc1 | 4 | 24 | 5 | -4 | 65* | -6
Cc1cccc(C)c1NC(=O)CN(C)C(=O)CSC(=S)N1CCCC1 | -1 | -1 | -4 | x | x | 2
c1ccc2c(c1)oc1c(NCCCn3ccnc3)ncnc12 | -9 | -16 | -1 | 72* | 0 | 0
COc1ccc(NC(=O)/C(C#N)=C\c2ccc(OCc3ccc(C(=O)O)cc3)c(OC)c2)cc1 | 9 | 5 | 1 | 70* | -10 | 1
CCN(CC)S(=O)(=O)c1cccc(C(=O)Nc2nc3cc4c(cc3s2)OCCO4)c1 | 0 | 71* | x | -13 | 23 | -2
CC/C(=N\NC(=S)Nc1cccc(C)c1)c1ccccc1 | 3 | 62* | -1 | -3 | 71* | -4
CCOc1ccc(C(C)=O)cc1CSc1nnc(-c2ccoc2C)n1N | 1 | 1 | -8 | 75* | -6 | 7
CC(C)CNC(=S)NNC(=O)CC(C)O (centres undefined) | -3 | -26 | -2 | 61* | -5 | 1
C/C(=N\NC(=O)c1cc2ccccc2cc1O)c1cccs1 | 6 | 71* | -4 | 26 | x | -3
CC1CC1C(=O)Nc1nc(-c2ccccn2)cs1 (centres undefined) | -4 | 85* | -3 | 78* | -21 | -1
Cc1ccc(C)c(NC(=O)CSc2nc(N)c(NC(=O)c3cccs3)c(=O)[nH]2)c1 | x | x | -11 | -1 | -4 | x
COc1ccc(OCC(=O)c2c(O)c3ccccc3oc2=O)cc1 | -29 | 5 | -2 | -35 | -5 | 0
COc1cc(/C=C2/SC(=S)N(Cc3ccccc3)C2=O)ccc1OCC(=O)O | -1 | 20 | -8 | -2 | x | 10
COCCCNc1nc(N)c([N+](=O)[O-])c(N2CCCCCC2)n1 | 7 | 15 | 14 | 7 | x | -3
CCOC(=O)c1c(NC(N)=O)sc(C)c1C | -1 | -3 | -20 | -7 | 30 | -1
Cc1ccc(S(=O)(=O)N(CC(=O)Nc2ccc(C)cc2C)C(=O)N2CCN(C)CC2)cc1 | 27 | 18 | 2 | x | x | -2
O=C(CNS(=O)(=O)c1ccccc1Br)OCC(=O)N1CCc2ccccc21 | 7 | -1 | 25 | 3 | -7 | 0
COc1cc(NC(=O)CSc2nc3c(c(=O)n(C)c(=O)n3C)n2C)cc(OC)c1 | 11 | 17 | 6 | 15 | x | -3
C=CCSc1nc(-c2ccc(OC)cc2)c(C#N)c(=O)n1CC=C | 4 | 8 | -4 | 60* | 18 | x
CC1CCCCN1CCCNC(=O)c1ccc(NC(=O)C2=CSCCO2)cc1 (centres undefined) | 13 | -11 | 0 | 10 | x | 1
COCCOC(=O)C1=C(C)NC(=O)NC1c1cccc2ccccc12 (centres undefined) | -11 | 11 | -2 | 39 | x | 2
CC(Nc1c([N+](=O)[O-])c(=O)oc2ccccc12)c1ccccc1 (centres undefined) | 2 | -3 | 35 | 61* | x | 6
